Reference: PubChem BioAssay AID1159580 (chemical genetic matrix, 2015)
Where “and” joins values, the source holds several entries; their conditions need not be identical. Equal entries are not always repeated. Hit rate of the full screen: of about 5,500 compounds, about 2,000 (36%) were called active. Another 18% or so got no clear call; they are omitted. No stated cut-off is given here; in the data, active means normalized growth mostly below about 0.91 (no sharp cut-off); inconclusive means no clear call, values can overlap the other calls; inactive means mostly above about 0.92. This is one part of the list.

Test: chemical genetic growth profiling, strain panel (AID 1159580);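 further: tested at 20 µM; growth read once vehicle control cultures reached saturation at 30 °C; 1 = growth at the plate median or of vehicle wells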
Settings: S. cerevisiae deletion strains, growth OD

Measured: normalized growth

Nc1ccc(C(=O)O)cc1
inactive: locus YAL021C, strain ccr4, stronger effect = lower value 0.984 | locus YAL026C, strain drs2, stronger effect = lower value 1.01 | locus YAL030W, strain snc1, stronger effect = lower value 1.01 | locus YBL061C, strain skt5, stronger effect = lower value 1.02 | locus YBR009C, strain hhf1, stronger effect = lower value 0.993 | locus YBR021W, strain FUR4, stronger effect = lower value 1.01 | locus YBR023C, strain chs3, stronger effect = lower value 1.03 | locus YBR171W, strain sec66, stronger effect = lower value 1.02 | locus YBR229C, strain ROT2, stronger effect = lower value 0.996 | locus YBR231C, strain swc5, stronger effect = lower value 1.04 | locus YBR279W, strain paf1, stronger effect = lower value 1.02 | locus YCL011C, strain gbp2, stronger effect = lower value 1.01 | locus YCL016C, strain dcc1, stronger effect = lower value 1.03 | locus YCL029C, strain bik1, stronger effect = lower value 1.01 | locus YCL061C, strain MRC1, stronger effect = lower value 1.02 | locus YCL069W, strain vba3, stronger effect = lower value 1.01 | locus YCR088W, strain abp1, stronger effect = lower value 1.01 | locus YDL005C, strain med2, stronger effect = lower value 1.02 | locus YDL035C, strain GPR1, stronger effect = lower value 1.01 | locus YDL040C, strain nat1, stronger effect = lower value 1.02 | locus YDL074C, strain BRE1, stronger effect = lower value 1.03 | locus YDL101C, strain DUN1, stronger effect = lower value 1.02 | locus YDL134C, strain PPH21, stronger effect = lower value 1.01 | locus YDL185W, strain tfp1, stronger effect = lower value 1.03 | locus YDL192W, strain arf1, stronger effect = lower value 1.01 | locus YDR001C, strain nth1, stronger effect = lower value 1 | locus YDR069C, strain doa4, stronger effect = lower value 1.04 | locus YDR101C, strain arx1, stronger effect = lower value 0.996 | locus YDR137W, strain rgp1, stronger effect = lower value 1.01 | locus YDR159W, strain sac3, stronger effect = lower value 1 | locus YDR162C, strain NBP2, stronger effect = lower value 1.02 | locus YDR195W, strain ref2 1.04 | locus YDR297W, strain sur2, stronger effect = lower value 1.02 | locus YDR318W, strain mcm21, stronger effect = lower value 1.01 | locus YDR334W, strain swr1, stronger effect = lower value 1.01 | locus YDR335W, strain msn5, stronger effect = lower value 1.02 | locus YDR388W, stronger effect = lower value 1.01 | locus YDR392W, strain spt3, stronger effect = lower value 0.972 | locus YDR502C, strain sam2, stronger effect = lower value 1.01 | locus YEL003W, strain gim4, stronger effect = lower value 1.02 | locus YEL037C, strain rad23, stronger effect = lower value 1.01 | locus YEL061C, strain CIN8 (second series), stronger effect = lower value 1.02 | locus YEL061C, strain CIN8, stronger effect = lower value 1 | locus YER015W, strain faa2, stronger effect = lower value 1.04 | locus YER016W, strain bim1, stronger effect = lower value 0.987 | locus YER110C, stronger effect = lower value 1.02 | locus YER111C, strain swi4, stronger effect = lower value 1.03 | locus YER155C, strain BEM2 (second series), stronger effect = lower value 1.04 | locus YER155C, strain BEM2, stronger effect = lower value 0.994 | locus YER167W, strain BCK2, stronger effect = lower value 1.01 | locus YFR010W, strain ubp6, stronger effect = lower value 1.02 | locus YGL078C, strain dbp3, stronger effect = lower value 1 | locus YGL086W, strain mad1, stronger effect = lower value 1 | locus YGL167C, strain pmr1, stronger effect = lower value 1.02 | locus YGL173C, strain kem1, stronger effect = lower value 1.03 | locus YGL227W, strain vid30, stronger effect = lower value 1 | locus YGL240W, strain doc1, stronger effect = lower value 1.03 | locus YGL248W, strain PDE1, stronger effect = lower value 1 | locus YGL253W, strain hxk2, stronger effect = lower value 1.01 | locus YGR078C, strain PAC10, stronger effect = lower value 1 | locus YGR135W, strain pre9, stronger effect = lower value 1.02 | locus YGR252W, strain gcn5, stronger effect = lower value 1.04 | locus YHR027C, strain rpn1, stronger effect = lower value 1.02 | locus YHR030C, strain SLT2, stronger effect = lower value 0.999 and 1.11 | locus YHR079C, strain IRE1 (second series), stronger effect = lower value 1.01 | locus YHR079C, strain IRE1, stronger effect = lower value 1.01 | locus YHR094C, strain hxt1, stronger effect = lower value 1.01 | locus YHR129C, strain ARP1, stronger effect = lower value 1 | locus YHR142W, strain chs7, stronger effect = lower value 0.988 | locus YHR200W, strain rpn10, stronger effect = lower value 1.02 | locus YIL066C, strain RNR3, stronger effect = lower value 1.01 | locus YIL073C, strain SPO22, stronger effect = lower value 1.03 | locus YIL125W, strain kgd1, stronger effect = lower value 1.01 | locus YIR030C, strain dcg1, stronger effect = lower value 1.02 | locus YJL092W, strain hpr5, stronger effect = lower value 1.02 | locus YJL095W, strain BCK1 (second series), stronger effect = lower value 1 | locus YJL095W, strain BCK1, stronger effect = lower value 1.04 and 1.01 | locus YJL115W, strain asf1, stronger effect = lower value 1.02 | locus YJL129C, strain trk1, stronger effect = lower value 1.02 | locus YJL134W, strain LCB3, stronger effect = lower value 1 | locus YJL154C, strain vps35, stronger effect = lower value 1.03 | locus YJL164C, strain tpk1, stronger effect = lower value 1 | locus YJL166W, strain qcr8, stronger effect = lower value 1.06 | locus YJL168C, strain set2, stronger effect = lower value 1.01 | locus YJL187C, strain SWE1 (second series), stronger effect = lower value 1.03 | locus YJL187C, strain SWE1, stronger effect = lower value 1.02 | locus YJR043C, strain POL32, stronger effect = lower value 0.996
